The values below come from PubChem BioAssay AID588397 (National Center for Advancing Translational Sciences (NCATS), 2011).

Among all 1,300 compounds or so, about 1,000 (77%) were called active. Another 7% or so got no clear call; they are omitted. The set was probably picked from earlier hits. The list shows a part of the results. A number with no mark means an inactive call. Calls come from the whole dose curve; as a rule, active = well fitted inhibition curve with a large enough effect; inconclusive = small, poorly fitted or top-dose-only effect; inactive = no such curve, though single readings can be large or run the other way.
% is set by controls: 0 for no effect and ±100 for the full control effect; potency is the fitted concentration of half-maximal effect.

This assay can be described thus: qHTS of small molecules that selectively kill Giardia lamblia: Hit Validation.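 Note: viability measured as ATP content by luminescence so killing lowers signal; trophozoites exposed to compounds for 48 h anaerobically at 37 °C; nearly all actives have a fitted effect of over 65% in size.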 Conditions: Giardia lamblia trophozoite viability, dose-response; series mostly up to 38.3 µM; activity change, negative = killing: at the top concentration. An excerpt:
Giardia lamblia is a human pathogen afflicting impoverished nations, and the most common cause of outbreaks of diarrhea in the United States. Giardia has been classified by the CDC as a category B bioterrorism organism. The favored anti giardiasis drugs in the US are metronidazole or tinidazole, compounds that have undesirable side effects. Moreover, increasing resistance to drug regimes and recurrence are a concern. It is thus clear that alternative drug treatments are needed.
In a collaboration between the University of Maryland, College Park and the NIH Chemical Genomics Center, a bioluminescence Giardia viability assay based on the trophozoites' ATP content was developed. This assay is suitable for high throughput screening, and miniaturized the assay for compound screening in 1536-well plates. The goal of the project is to screen the Molecular Libraries Small Molecule Repository (MLSMR) for compounds that selectively kill Giardia trophozoites.
NIH Chemical Genomics Center [NCGC]
NIH Molecular Libraries Probe Centers Network [MLPCN]
Assay Submitter (PI): Osnat Herzberg, University of Maryland, College Park, MD.
1. Dispense 2 ul/well media
2. Dispense 23 nl/well compounds
3. Dispense 4 ul/well Giardia trophozoites at a concentration of 100 cells/well
4. Incubate 48 hrs at 37 deg C anaerobically
5. Dispense 4 ul/well ATPLite 1-Step Luminescence assay kit
6. Incubate 15-30 min at room temperature
7. Read luminescence signal on ViewLux plate reader
Consider `CCn1cc(-c2cc(C(=O)O)c3ccccc3n2)cn1`, for which the Potency was 5.16 µM (active).
Still for that read-out and setting: the value for `COc1ccccc1CN=c1c([N+](=O)[O-])nn(-c2ccc3c(c2)OCCO3)n1O` was 4.6 µM (active).
For `Cc1c(C(=O)O)sc2nc(SCC(=O)Nc3ccc(S(=O)(=O)NC(C)(C)C)cc3)[nH]c(=O)c12`, the “activity change, negative = killing” value is -1.26%.
Turning to `CCN(CC)CCOC(=O)c1ccc(N/C=C(/C#N)c2nc(-c3ccc4c(c3)OCO4)cs2)cc1`, the Potency is 2.05 µM (active).
In the case of `CSCCC(NC(=O)c1ccco1)C(=O)OCc1cc([N+](=O)[O-])cc2c1OCOC2` (stereo not given), the Potency is 4.6 µM (active).
With `COc1cc2sc3cc(NCCCN4CCOCC4)ccc3c(=O)c2cc1OC`, the Potency is 5.16 µM (active).
Consider `O=C(c1ccc(CSc2nc3ccncc3[nH]2)cc1)N1CCCCCC1`, for which the Potency is 1.16 µM (active).
For `Cc1ncc([N+](=O)[O-])n1CCOC(=O)C12CC3CC(CC(C3)C1)C2`, the Potency is 1.3 µM (active).
As to `CCN(CC)CC(=O)Nc1c(C)cccc1C`, the “activity change, negative = killing” value is 2.88%.
In the case of `O=C(Nc1ncc([N+](=O)[O-])s1)c1ccco1`, the Potency was 0.818 µM (active).
On the same count and under the same terms, next, `COc1ccc(-c2cc3nc[nH]c(=O)c3s2)cc1`: 4.6 µM (active); `O=C(c1ccc2c3n(nc2c1)-c1ccccc1CO3)N1CCCCC1`: 2.31 µM (active).
Same read-out and setting: the value for `Cc1csc(NC(=O)c2cn3ccccc3n2)n1` was 1.63 µM (active); that for `CCOC(=O)N1CCN(C(=O)c2cc(-c3ccc(OCC)cc3)nc3ccccc23)CC1` was 2.9 µM (active).
Take `Cc1ccc(-c2c(C(=O)N/N=C/C3CC=CCC3)nnn2-c2nonc2N)cc1` (stereo not given): the “activity change, negative = killing” value is -19.1%.
In the case of `COCCn1c(C)cc(C(=O)COc2cccnc2[N+](=O)[O-])c1C`, the Potency is 1.3 µM (active).
In the case of `Cc1cnc(N=Nc2ccccc2)[nH]1`, the Potency is 9.18 µM (active).
Same read-out and setting: next, `Cc1ccc(S(=O)(=O)N2[C@@H](c3ccccc3)C(C(=O)O)=CC[C@H]2c2cccc(Cl)c2)cc1`: 0.103 µM (active); `O=C(O)c1ccc(NC(=O)c2cc3ccccc3o2)cc1`: 6.5 µM (active); `Cc1ccc(-c2csc(NC(=O)c3ccc([N+](=O)[O-])o3)n2)cc1`: 1.63 µM (active).
Regarding `CCCn1c(C)cc(C(=O)COc2ccc(C)nc2[N+](=O)[O-])c1C`, the Potency was 1.03 µM (active).
Same read-out and setting: the value for `NC(=O)CCCn1c(C(=O)c2cc(Cl)c(N)c(Cl)c2)c2ccc([N+](=O)[O-])cc2[n+]1[O-]` was 5.16 µM (active).
Take `O=C(C1=C(c2ccccc2)C(=O)c2ccccc2C1=O)c1ccccc1`: the Potency was 11.6 µM (active).
On to `COc1cc(/C=C2\COC/C(=C\c3cc(OC)c(OC)c(OC)c3)C2=O)cc(OC)c1OC`, for which the Potency is 11.6 µM (active).
`COCCNc1cc(NCCOC)c([N+](=O)[O-])cc1[N+](=O)[O-]`: the Potency was 1.45 µM (active).
As to `CCS(=O)(=O)N1Cc2ccccc2CC1C(=O)Nc1ccccc1OC` (stereo not given), the “activity change, negative = killing” value is -4.77%.
On the same count and under the same terms, the value for `COc1ccc(OCc2nnc3n2N=C(c2ccc(OC)cc2)CS3)cc1` was -24.4%.
Consider `O=c1c2ccccc2sc2ccc(C#CC3(O)CCCCC3)cc12`, for which the Potency was 0.65 µM (active).
Take `O=C1NCCN1c1ncc([N+](=O)[O-])s1`: the Potency is 0.103 µM (active).
On the same count and under the same terms, next, `COC(=O)Nc1nc2ccc(C(=O)c3cccs3)cc2[nH]1`: 0.23 µM (active); `CC(NC(=O)COc1cccnc1[N+](=O)[O-])c1ccc(Cl)cc1` (stereo not given): 5.16 µM (active).
For the compound `COc1ccc(-n2nc([N+](=O)[O-])c(=NCCc3ccc(OC)c(OC)c3)n2O)cc1`, the Potency is 1.16 µM (active).
With `O=C(Nc1ccc(N2CCN(C(=O)c3ccc(Cl)cc3)CC2)cc1)c1ccc([N+](=O)[O-])o1`, the Potency is 0.579 µM (active).
The same measure, in the same setting: the value for `CC1(C)[N+]([O-])=C2C(=[N+]([O-])C1(C)C)c1ccccc1/C2=N\O` was 1.63 µM (active); that for `COCCn1c(C)cc(C(=O)COc2ccc(C)nc2[N+](=O)[O-])c1C` was 0.918 µM (active); that for `CCCSc1ccc2nc(NC(=O)OC)[nH]c2c1` was 0.516 µM (active).
As for `COc1ccc2oc(C(=O)OC(C)C(=O)NCc3ccccc3)c(C)c2c1` (stereo not given), the “activity change, negative = killing” value is -21.9%.
Consider `CCCCOc1ccc(C(=O)NCC(=O)NCCCn2nc(C)cc2C)cc1`, for which the “activity change, negative = killing” value was -2.52%.
`CC(=O)N1CCN(c2ccc(NC(=O)c3ccc([N+](=O)[O-])o3)cc2Cl)CC1`: the Potency was 1.45 µM (active).
The same measure, in the same setting: next, `CN1C2=CC=CC=CC2=[N+](C)C12C([N+](=O)[O-])=CC(=[N+]([O-])[O-])C=C2[N+](=O)[O-]` (stereo not given): 0.206 µM (active).
Same read-out and setting: the value for `CCOC(=O)C1CCN(C(=O)c2c(C)oc3c2C(=O)c2ccccc2C3=O)CC1` was 2.05 µM (active).
Regarding `S=c1[nH]nc2ccccn12`, the “activity change, negative = killing” value is -16.5%.
On to `Cn1cc([N+](=O)[O-])c(C(=O)Nc2sc3c(c2C#N)CCC3)n1`, for which the Potency was 2.31 µM (active).
As for `CC(=O)OCON[N+]([O-])=NC(C)C`, the Potency was 0.918 µM (active).
On to `CC1CC(C)CN(C(=O)/C=C/c2ccc([N+](=O)[O-])s2)C1` (stereo not given), for which the Potency was 4.6 µM (active).
